Calls of active or inactive are those of the source.
Key:
[1] = tested on: Human papillomavirus type 1a protein E7 (residues 44-93); assay: small molecules binding HPV E7 44-93 – biochemical, small-molecule microarray, residues 44-93, 635 nm fluorescence, primary screen (AID 1108); conditions: fluorescence 635 nm, higher = more signal;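 further: E7 fragment applied at 1 µg/mL in TBST for 1 h at 4 C; score combines spot fluorescence with its signal to noise ratio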
[2] = hepatitis C replication reporter changes, two-sided – Huh7 cells, luciferase reporter, HCV replication inhibitor project, primary screen (AID 1109); conditions: Huh7 HCV replicon luciferase reporter, 48 h; higher = more signal;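 further: huh7 hepatoma cells harbouring a luciferase neomycin HCV replicon reporter; luciferase luminescence as measure of HCV replicon replication; test concentration not given here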
[3] = target: Left-right determination factor 2 (Homo sapiens) (UniProt O00292); assay: small molecules binding LEFTY2 protein – biochemical, small-molecule microarray, 635 nm fluorescence scan, primary screen (AID 1110); conditions: higher = more signal
Chain of Left-right determination factor 2 (Homo sapiens) (O00292 whole entry, looked up): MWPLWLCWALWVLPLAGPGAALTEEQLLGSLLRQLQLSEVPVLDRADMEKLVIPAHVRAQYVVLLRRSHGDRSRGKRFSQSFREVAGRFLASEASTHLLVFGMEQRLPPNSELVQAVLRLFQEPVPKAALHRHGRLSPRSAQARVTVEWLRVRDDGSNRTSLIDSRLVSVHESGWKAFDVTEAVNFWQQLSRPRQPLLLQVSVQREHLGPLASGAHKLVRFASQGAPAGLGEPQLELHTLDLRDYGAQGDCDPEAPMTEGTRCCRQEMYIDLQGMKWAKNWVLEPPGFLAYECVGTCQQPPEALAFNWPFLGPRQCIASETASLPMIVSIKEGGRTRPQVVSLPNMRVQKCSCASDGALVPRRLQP

[4] = target: Calmodulin-1 (Homo sapiens) (UniProt P0DP23); assay: small molecules binding calmodulin-1 with EGTA – biochemical, small-molecule microarray, Cy5-labelled CALM1, profiling panel (AID 1111); conditions: Cy5-CALM1 binding fluorescence, higher = more signal;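 further: labelled calmodulin applied in Tris saline Tween buffer holding calcium plus EGTA and DTT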
[5] = target: Calmodulin-1 (Homo sapiens) (UniProt P0DP23); assay: small molecules binding Ca-loaded calmodulin-1 – biochemical, small-molecule microarray, Cy5-labelled CALM1, plus calcium, artefact control for SMM control-protein annotation, profiling panel (AID 1112); conditions: Cy5-CALM1 binding fluorescence, higher = more signal;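 further: score merges spot fluorescence with signal to noise from triplicate slides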
[6] = probe aWnt5a binding to arrayed compounds – biochemical, biotinylated probe, 635/667 nm fluorescence, primary screen (AID 1113); conditions: small-molecule microarray, higher = more signal;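 further: score merges 667 nm fluorescence intensity with signal-to-noise per printed feature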
[7] = probe aShh binding to arrayed compounds – biochemical, biotinylated probe, 635/667 nm fluorescence, primary screen (AID 1114); conditions: small-molecule microarray, higher = more signal;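 further: probe is biotin-labelled aShh protein from a stem cell growth factor screen; measures binding of labelled protein to compounds printed on the slide; score merges feature fluorescence at 667 nm with signal-to-noise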
[8] = probe aNog binding to arrayed compounds – biochemical, biotinylated probe, 635/667 nm fluorescence, primary screen (AID 1115); conditions: small-molecule microarray, higher = more signal;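 further: probe is biotinylated aNog protein used at 0.15 µg/mL for 1 h at 4 C; z-score combines 667 nm fluorescence of each spot with its signal to noise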
[9] = target: Torsin-1A-interacting protein 1 (Homo sapiens) (UniProt Q5JTV8); assay: compound microarray binding of lysate hLAP1 – cell lysate, small-molecule microarray, COS7 lysate, 635/667 nm fluorescence, primary screen (AID 1116); conditions: 635 nm fluorescence, higher = more signal
Chain of Torsin-1A-interacting protein 1 (Homo sapiens) (Q5JTV8 whole entry, looked up): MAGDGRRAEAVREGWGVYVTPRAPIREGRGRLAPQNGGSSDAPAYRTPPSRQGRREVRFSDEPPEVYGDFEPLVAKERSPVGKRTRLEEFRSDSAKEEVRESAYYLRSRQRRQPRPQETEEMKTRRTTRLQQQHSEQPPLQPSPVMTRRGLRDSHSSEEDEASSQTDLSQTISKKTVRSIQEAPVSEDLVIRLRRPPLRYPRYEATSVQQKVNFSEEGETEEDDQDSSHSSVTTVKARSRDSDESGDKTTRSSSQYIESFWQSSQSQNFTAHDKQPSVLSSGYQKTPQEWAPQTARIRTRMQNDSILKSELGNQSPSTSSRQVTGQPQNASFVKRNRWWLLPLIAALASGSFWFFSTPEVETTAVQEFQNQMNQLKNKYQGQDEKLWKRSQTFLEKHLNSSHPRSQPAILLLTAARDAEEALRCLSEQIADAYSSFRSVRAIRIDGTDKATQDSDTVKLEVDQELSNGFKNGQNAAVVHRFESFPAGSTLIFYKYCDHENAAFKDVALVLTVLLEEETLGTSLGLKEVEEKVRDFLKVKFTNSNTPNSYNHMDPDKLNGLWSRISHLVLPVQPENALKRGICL

[10] = target: Alpha-bungarotoxin (Bungarus multicinctus) (UniProt P60615); assay: compounds binding labelled alpha-BTX control protein – biochemical, small-molecule microarray, Alexa647 label, 635/667 nm fluorescence, artefact control for SMM control protein annotation, profiling panel (AID 1117); conditions: alpha-BTX-A647 binding fluorescence, higher = more signal
Chain of Alpha-bungarotoxin (Bungarus multicinctus) (P60615 whole entry, looked up): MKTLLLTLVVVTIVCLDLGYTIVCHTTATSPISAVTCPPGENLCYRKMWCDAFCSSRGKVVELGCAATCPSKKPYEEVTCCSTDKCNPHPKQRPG

[11] = target: Albumin (Bos taurus) (UniProt P02769); assay: compounds binding labelled BSA control protein – biochemical, small-molecule microarray, Alexa647 label, 635/667 nm fluorescence, artefact control for SMM control protein annotation, profiling panel (AID 1118); conditions: BSA-A647 binding, fluorescence 635 nm, higher = more signal;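 further: score merges 667 nm emission intensity and signal-to-noise per printed compound spot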
Chain of Albumin (Bos taurus) (P02769 whole entry, looked up): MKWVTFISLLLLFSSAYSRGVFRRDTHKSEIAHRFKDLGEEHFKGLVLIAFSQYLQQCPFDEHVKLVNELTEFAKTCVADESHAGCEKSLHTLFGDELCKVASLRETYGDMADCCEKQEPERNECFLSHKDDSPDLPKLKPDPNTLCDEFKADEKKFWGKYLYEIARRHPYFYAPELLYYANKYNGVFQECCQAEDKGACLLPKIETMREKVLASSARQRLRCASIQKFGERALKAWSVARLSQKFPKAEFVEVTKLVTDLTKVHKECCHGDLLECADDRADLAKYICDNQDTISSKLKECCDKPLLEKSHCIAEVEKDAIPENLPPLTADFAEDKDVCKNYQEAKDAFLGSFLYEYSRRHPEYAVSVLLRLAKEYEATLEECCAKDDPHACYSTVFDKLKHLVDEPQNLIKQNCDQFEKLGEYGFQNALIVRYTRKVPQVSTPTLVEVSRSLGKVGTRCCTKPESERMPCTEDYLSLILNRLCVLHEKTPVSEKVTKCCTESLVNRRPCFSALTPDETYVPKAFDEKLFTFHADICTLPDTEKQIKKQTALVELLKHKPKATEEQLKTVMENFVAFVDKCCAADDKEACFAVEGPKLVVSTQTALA

[12] = probe aXIP binding to arrayed compounds – biochemical, NeuroSMM set, 635/667 nm fluorescence, primary screen (AID 1119); conditions: small-molecule microarray, higher = more signal, called active from +8 up or from −8 down;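 further: probe is the protein aXip251-270 applied at 1 µg/mL to compound-printed slides; binding of probe to printed compounds measured as 667 nm fluorescence plus signal to noise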
[13] = probe aNOTCH3 binding on compound microarray – biochemical, small-molecule microarray, 635/667 nm fluorescence, primary screen (AID 1120); conditions: higher = more signal;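 further: probe is a biotin-tagged antibody raised against NOTCH3 rather than NOTCH3 protein; score merges spot fluorescence near 667 nm with spot signal to noise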
[14] = probe aNOTCH2 binding on compound microarray – biochemical, small-molecule microarray, 635/667 nm fluorescence, primary screen (AID 1121); conditions: higher = more signal;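 further: score merges feature fluorescence read at 667 nm with its signal to noise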
[15] = target: Carbonic anhydrase 2 (Homo sapiens) (UniProt P00918); assay: compounds binding carbonic anhydrase 2 – biochemical, small-molecule microarray, Alexa647-labelled CAII, profiling panel (AID 1122); conditions: CAII-A647 binding fluorescence, higher = more signal
[16] = COS7 lysate on small-molecule microarray, probe aHis, 635 nm (AID 1123); conditions: COS7 cell lysate, fluorescence, higher = more signal;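 further: z-score combines 667nm fluorescence intensity with signal-to-noise per printed compound spot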
[17] = probe aLAP1 signal on lysate-treated microarray – cell lysate, small-molecule microarray, COS7 lysate, primary screen (AID 1124); conditions: probe aLAP1, fluorescence, higher = more signal;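 further: lysate comes from COS7 cells expressing LAP1 and is applied at 0.3 µg/mL; score merges spot fluorescence near 667 nm with signal-to-noise over triplicate slides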
[18] = tested on: Sam68 (KHDRBS1); assay: compounds binding KHDRBS1 protein – biochemical, small-molecule microarray, 635 nm fluorescence, primary screen (AID 1125); conditions: higher = more signal;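 further: score merges 667 nm channel intensity with signal to noise over triplicate slides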
[19] = tested on: Chordin-like protein 2 (CHRDL2); assay: compounds binding chordin-like 2 – biochemical, small-molecule microarray, 635 nm fluorescence, primary screen (AID 1126); conditions: fluorescence 635 nm, higher = more signal;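 further: printed compound slides probed with Chrdl2 protein at 4 µg/mL for 1 h at 4 C; score merges 667 nm emission intensity with signal to noise over three replicate slides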
[20] = target: Concanavalin-A (Canavalia ensiformis) (UniProt P02866); assay: compounds binding concanavalin A lectin – biochemical, small-molecule microarray, Alexa647 label, 635 nm, artefact control for SMM control protein annotation, primary screen (AID 1127); conditions: ConA-A647 binding fluorescence, higher = more signal;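 further: z combines 667 nm emission intensity with signal-to-noise across three replicate slides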
Chain of Concanavalin-A (Canavalia ensiformis) (P02866 whole entry, looked up): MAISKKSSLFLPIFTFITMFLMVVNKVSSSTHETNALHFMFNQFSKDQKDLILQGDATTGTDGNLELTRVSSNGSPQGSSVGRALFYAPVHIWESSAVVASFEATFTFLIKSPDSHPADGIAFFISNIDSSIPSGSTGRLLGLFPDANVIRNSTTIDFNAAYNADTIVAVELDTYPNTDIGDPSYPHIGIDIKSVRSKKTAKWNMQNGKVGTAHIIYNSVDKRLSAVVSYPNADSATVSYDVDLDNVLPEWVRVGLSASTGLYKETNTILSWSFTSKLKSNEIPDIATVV

Structure (SMILES) | composite z-score [1] | z-score [2] | composite z-score [3] | composite z-score [4] | composite z-score [5] | composite z-score [6] | composite z-score [7] | composite z-score [8] | composite z-score [9] | composite z-score [10] | composite z-score [11] | composite Z-score [12] | composite z-score [13] | composite z-score [14] | composite z-score [15] | composite z-score [16] | composite z-score [17] | composite z-score [18] | composite z-score [19] | composite z-score [20]
NC(=O)NCC#Cc1ccc2c(c1)[C@]1(C(=O)N2)[C@H](C(=O)N2CCN(c3ncccn3)CC2)[C@H]2C(=O)O[C@H](c3ccccc3)[C@H](c3ccccc3)N2[C@@H]1c1ccc(OCCO)cc1 | 1.23 | -1.6 | 0.0996 | 0.756 | 0.514 | 0.0775 | -0.0553 | 0.833 | 0.572 | 1.42 | 0.003 | 0.17 (inactive) | 0.127 | -0.084 | 0.236 | 0.944 | 0.241 | 0.982 | 0.106 | 0.972
COC(=O)C1=CC(CCCO)=CC(c2ccc(CN3CCCC3)cc2)N(Cc2cc3c(cc2Br)OCO3)C=C1C(=O)OC (stereo not given) | 1.39 | -0.803 | 0.688 | 1.9 | 0.795 | 0.212 | 0.839 | -0.603 | 1.48 | 0.853 | 1.04 | 0.339 (inactive) | 0.477 | 0.135 | 0.705 | 1.76 | 0.672 | 1.3 | -0.384 | 0.701
COc1ccc([Si](C)(C)[C@H]2[C@H](CCO)O[C@@]3(C(=O)N(Cc4ccc(N5C(=O)c6ccccc6Oc6ccccc65)cc4)c4ccccc43)[C@@H]2C)cc1 | -0.451 | -4.8 | -0.804 | 0.12 | 0.908 | -0.124 | 0.0121 | 0.0078 | -0.438 | -0.516 | -0.0162 | -0.291 (inactive) | -0.0212 | -0.204 | 0.0539 | 0.648 | -0.299 | -0.652 | -0.348 | -0.352
C=CCC(OC(C)=O)[C@@H]1[C@@H](N(Cc2ccc(-c3cccc(C(F)(F)F)c3)o2)C(=O)Cc2ccc(OC)cc2)c2cc(OCCCO)ccc2N1C(=O)Cc1ccc2ccccc2c1 (stereo not given in full) | -0.763 | 0.685 | -0.429 | -0.472 | -0.427 | -0.0383 | -0.206 | -0.463 | -0.33 | 0.553 | 0.315 | -0.0998 (inactive) | -0.158 | -0.14 | -0.121 | 0.631 | -0.31 | -0.0204 | -0.0929 | -0.0477
O=C(CS)NCCCCCNC(=O)[C@@H]1C[C@@H]2C(=O)N[C@@H](Cc3ccccc3)C(=O)N2[C@@H]1c1cccc(OCCO)c1 | 1.41 | 0.266 | 0.705 | 1.94 | -0.0675 | -0.302 | -0.482 | -0.458 | 1.08 | 1.54 | -0.884 | -0.32 (inactive) | -0.638 | -0.446 | 0.665 | 2.7 | 0.426 | 1.34 | 0.914 | 1.13

— PubChem BioAssay
